Assay outcomes (PubChem)
Hits are enriched below; roughly 1.5% of the tested compounds scored in any of these assays.
GLD-1 RNA inh: GLD-1-TGE RNA interaction inhibition (C. elegans); AID 2280; purified GLD-1 + fluorescein TGE RNA, fluorescence polarization; 320,000 tested, 0.44% active; inhibition, % at 5.96 µM; Q17339;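 active = percent inhibition above a per-plate cutoff, the plate mean of test compounds plus 3 SD, cut at about 30% in these data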;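 also: 0% = DMSO wells with GLD-1 and probe and 100% = wells lacking GLD-1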
BCLXL inh: Bcl-xL (human) inhibition | Q07817 | GST-Bcl-xL / FITC-Bim BH3 peptide fluorescence polarization | inhibition, % at 10.9 µM | 320,000 tested, 0.7% active | AID 2129;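 active = inhibition above the mean of all tested compounds plus 3 SD, cutoff set per campaign, cut at about 30% in these data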;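 also: 0% = DMSO wells and 100% = unlabeled Bim-BH3 peptide competitor; inhibitors lower millipolarization by displacing the labeled peptide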
MCL1-BIM inh: disrupts human MCL1 binding to BIM-BH3 peptide | Q07820 | GST-MCL1 / FITC-Bim-BH3 fluorescence polarization | inhibition, % at 10.9 µM | 320,000 tested, 0.68% active;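 active = inhibition above the mean inhibition of all tested compounds plus 3 SD, set per campaign, cut at about 40% in these data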;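 also: 0% = DMSO wells and 100% = unlabeled Bim-BH3 peptide control; higher means more loss of mP so more displacement of Bim peptide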
EBV gp42 block: inhibitors of Epstein-Barr virus glycoprotein 42. Q1HVG2. Fluorescence polarization binding assay, mP read-out. inhibition, % (tested at 21.74 µM). 220,000 tested, 0.42% active. AID 1085; in the data active = inhibition above about 50%
eLon inh: E. coli protease La inhibition; P0A9M0; purified E. coli Lon protease, fluorescence polarization; inhibition, % at 7.94 µM; 360,000 tested, 0.42% active; AID 602123; in the data active = inhibition above about 13%, passing the limit was not always enough;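 also: 0% = enzyme with probe and DMSO and 100% = no enzyme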
Target sequence (P0A9M0 whole entry, looked up): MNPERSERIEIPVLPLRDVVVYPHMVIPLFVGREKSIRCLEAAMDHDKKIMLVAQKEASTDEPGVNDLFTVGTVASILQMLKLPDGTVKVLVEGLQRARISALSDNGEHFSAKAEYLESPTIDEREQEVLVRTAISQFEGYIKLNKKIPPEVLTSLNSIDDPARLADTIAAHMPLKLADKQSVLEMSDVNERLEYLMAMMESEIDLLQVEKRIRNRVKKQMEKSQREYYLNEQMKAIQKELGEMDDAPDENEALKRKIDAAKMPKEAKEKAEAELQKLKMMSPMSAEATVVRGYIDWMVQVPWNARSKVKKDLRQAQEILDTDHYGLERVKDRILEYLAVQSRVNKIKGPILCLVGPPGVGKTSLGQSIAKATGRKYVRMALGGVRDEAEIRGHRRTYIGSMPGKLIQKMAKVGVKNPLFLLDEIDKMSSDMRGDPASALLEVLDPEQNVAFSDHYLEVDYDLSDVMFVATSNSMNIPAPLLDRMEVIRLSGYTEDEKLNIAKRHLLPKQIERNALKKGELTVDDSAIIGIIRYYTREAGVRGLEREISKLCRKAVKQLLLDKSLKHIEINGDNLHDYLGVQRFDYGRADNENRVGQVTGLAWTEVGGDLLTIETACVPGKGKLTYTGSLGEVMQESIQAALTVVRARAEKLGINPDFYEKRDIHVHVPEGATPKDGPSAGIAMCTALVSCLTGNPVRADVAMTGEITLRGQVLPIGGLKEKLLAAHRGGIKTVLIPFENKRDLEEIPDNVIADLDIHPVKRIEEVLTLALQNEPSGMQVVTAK
MEX-5 binding: C. elegans MEX-5 TCR-2 RNA binding activity; MEX-5/FITC-TCR2 RNA binding, fluorescence polarization; stronger effect = lower value; Q9XUB2; activity score (negative = inhibition of binding), % at 10 µM; 300,000 tested, 0.38% active; AID 1832;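 active = inhibition past about -25% in most replicates, and total fluorescence under double the plate's negative control median, limit read from the data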;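 also: 0% = DMSO and -100% = 5 µM competing unlabeled TCR2 RNA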
GLD-1 TGE cf: confirmation of C. elegans GLD-1 TGE RNA binding inhibitors. inhibition, % at 5.96 µM. shares compounds with GLD-1 RNA inh. GLD-1/FL-TGE RNA fluorescence polarization, biochemical. 550 tested, 10% active;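 active = average inhibition across triplicates above the hit cutoff set in the primary screen, cut at about 32% in these data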;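 also: 0% = GLD-1 with RNA probe and DMSO and 100% = wells lacking GLD-1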
An asterisk follows results filed as active; · = no result shown.

SMILES	GLD-1 RNA inh	BCLXL inh	MCL1-BIM inh	EBV gp42 block	eLon inh	MEX-5 binding	GLD-1 TGE cf
Nc1c(NCCC2=CCCCC2)c(=O)[nH]c(=O)n1Cc1ccccc1	48*	42*	41*	48	7	-50*	-2
COc1cccc(N(CC(=O)NCC2CCCO2)C(=O)CNS(=O)(=O)c2ccccc2)c1 (stereo not given)	38*	41*	36	-6	-5	2	1
O=[N+]([O-])c1cccc(C2CC(c3ccccc3)=NN2c2ccccc2)c1 (stereo not given)	2	4	-2	·	-4	1	·
COCCNC(=O)C(OC(=O)CC1Sc2ccccc2NC1=O)c1ccncc1 (stereo not given)	1	1	-2	-20	-5	-2	·
CCOC(=O)C1=C(O)c2ccccc2C(=O)/C1=C\c1ccc(C)cc1	57*	37*	43*	-1	-10	·	-6
C=CCc1cccc(/C=N/n2c(C)nnc2C)c1O	31*	24	29	30	-7	-22	35*
Cc1cc(C)n2nc(C(=O)N3CCOCC3)nc2n1	-7	-2	-6	0	-13	-1	·
CCC(C(=O)Nc1ccc(S(=O)(=O)N(C)C2CCN(C)CC2)cc1)c1ccccc1 (stereo not given)	0	-14	-20	·	1	·	·
Cc1ccccc1NC(=O)NCCCN1CCCC1	9	-5	-3	-19	0	-1	·
C/C(CC(=O)Nc1cc(C)ccn1)=N\NC(=O)C(=O)Nc1cccc(C)c1	1	2	12	-28	4	1	·
C=CCN1C=C2C(=O)C(C)(OC(=O)C3CCCC3)C(=O)C=C2C=C1c1ccsc1 (stereo not given)	32*	31*	38	-4	16	-6	3
COc1ccc(NC(=O)c2oc3ccccc3c2NC(=O)C2CCCO2)cc1OC (stereo not given)	70*	4	2	-1	1	0	-2
CC1CCN(c2oc(-c3ccc(F)cc3)nc2C#N)CC1	34*	2	11	·	11	2	-1
O=[N+]([O-])c1ccc(S(=O)(=O)NN=CCCc2ccccc2)cc1	·	·	·	·	1	·	·
O=C(Nc1sc2c(c1C(=O)O)CCC2)c1ccccc1	49*	12	19	-3	0	1	2
CC(C)CCn1c(Cl)nc2c1c(=O)n(C)c(=O)n2C	31*	7	3	3	3	-3	-2
FC(F)(F)c1cc(Oc2ccc(Cl)cc2)ncc1-c1nnc(-c2ccc(Cl)cc2)o1	2	8	10	1	-2	3	·
COCCNC(=O)C1(C)CCCN(C(=O)c2ccc(-c3ccccc3)cc2)C1 (stereo not given)	·	·	·	·	-2	·	·
CCc1ccc(OCC(O)Cn2c(N3CCCCC3)nc3c2c(=O)[nH]c(=O)n3C)cc1 (stereo not given)	36*	3	-1	·	-4	0	-3
CC(=O)OCCNc1cc(N2CCN(C)CC2)c2noc3c2c1C(=O)c1ccccc1-3	·	·	·	12	-3	·	·
O=C(O)c1ccccc1C(=O)Nc1ccc(-c2csc(-c3ccccc3)n2)cc1	94*	-1	-4	3	-1	-3	-1
COc1ccc(Nc2ccc(N3C(=O)CC(C)C3=O)cc2[N+](=O)[O-])cn1 (stereo not given)	38*	42*	42*	13	5	-12	13
COCCN(C(=O)COC(=O)c1cc2ccccc2cc1O)c1c(N)n(Cc2ccccc2)c(=O)[nH]c1=O	1	6	4	·	13	-1	·
N#CC1=C(N)Oc2c(oc(CO)cc2=O)C1c1ccccc1[N+](=O)[O-] (stereo not given)	37*	38*	37	23	13	-10	26
CCc1ccc(NC(=O)C2CCCN(S(=O)(=O)c3cnc[nH]3)C2)cc1 (stereo not given)	61*	2	7	·	-3	1	-1
SMILES	GLD-1 RNA inh	BCLXL inh	MCL1-BIM inh	EBV gp42 block	eLon inh	MEX-5 binding	GLD-1 TGE cf
CC(C)N(C)c1ncnc2c1ncn2[C@H]1CN(Cc2ccccc2)C[C@@H](CO)O1	·	·	·	·	-10	·	·
COc1ccc(C(=O)NC(=S)Nc2ccc(CN3CCOCC3)cc2)cc1	64*	6	5	-5	-13	-3	3
Cc1cccc(NC(=O)c2cccc([N+](=O)[O-])c2O)c1C	·	·	·	·	-19	·	·
O=C(OC(C(=O)Nc1ccc(Cl)c(C(F)(F)F)c1)c1ccccc1)C1=COCCO1 (stereo not given)	45*	3	5	-14	0	-1	5
CCOC(=O)C1=C(Cc2ccc(Cl)cc2)C(=O)c2ccccc2C1=O	33*	25	37	-20	9	2	5
CCN(Cc1ccncc1)C(=S)Nc1c(C)cccc1C	37*	44*	47*	0	3	-1	4
CCOc1ccc(-c2noc(-c3cccnc3)n2)cc1OCC	102*	1	3	-9	-1	·	-2
Cn1c(=O)c2cc(NCc3ccccc3)nnc2n(C)c1=O	32*	46*	44*	0	-2	-3	5
C=CCn1c(CCNC(=O)c2cccs2)nnc1SCC(=O)c1ccc(Cl)cc1	86*	-2	-1	0	-1	0	8
Cc1ccc(-c2csc(N3CCN(CCCn4c(C(F)(F)F)nc5ccccc54)CC3)n2)cc1	40*	3	1	·	-5	0	-1
Cc1cc(N2CCN(C(=O)c3ccco3)CC2)c2ccccc2n1	4	-1	3	-8	-7	0	·
CCOC(=O)CNc1c(-c2ccc(OC)cc2)nc2ccc(Cl)cn12	37*	16	18	12	3	-11	20
COc1cccc(-c2nnc(NC(=O)C(C)C)o2)c1	37*	47*	50*	2	-9	1	0
COc1ccc(COC(=O)c2ccc(Cl)c(S(=O)(=O)N3CC(C)OC(C)C3)c2)cc1 (stereo not given)	4	0	5	·	-4	-1	·
CCOc1c(S(=O)(=O)N2CCCC2)ccc(Cl)c1Cl	-1	0	0	-3	1	-1	·
O=C1C=C(N(CCO)Cc2ccccc2)c2ccccc2C1=O	·	·	·	-14	1	-1	·
CNC(=O)c1ccsc1NC(=O)CS(=O)(=O)c1ccccc1	6	4	-2	·	-5	1	·
C=CCn1c(O)c(N=Nc2ccccc2[N+](=O)[O-])c2ccccc21	·	·	·	·	8	·	·
Cc1ccc(C2=Nc3ccccc3NC(C)(c3ccc(C)o3)C2)o1 (stereo not given)	44*	40*	36	-4	14	0	-2
CCSc1nc2sc3c(c2c(=O)[nH]1)CC(C)(CC)OC3 (stereo not given)	6	3	6	0	12	0	·
COc1ccc(NC(=O)c2cc(=O)c3ccccc3o2)cn1	41*	44*	48*	25	10	-3	20
